Test results reported in PubChem BioAssay (NCI).
This is part of a sample that, as a whole, favours compounds with a hit. Of some 79,000 tested, about 15% had one in any assay. The source made the active and inactive calls. Rule as the data show it: active = growth inhibition above about 70%; inactive = the rest.

Legend:
[1] = NCI Yeast Anticancer Drug Screen. Data for the wt1 strain (AID 149);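 also: 0% = growth of vehicle-treated wt1 cultures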; settings: S. cerevisiae wt1 strain (SPY 50644) growth inhibition, active compounds read high
Procedure, shortened: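 wt1 yeast, compound-treated; % growth inhibition vs vehicle control.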

[2] = NCI Yeast Anticancer Drug Screen. Data for the rad50EPP+ strain (AID 151);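 also: 0% = growth of vehicle-treated control cultures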; settings: S. cerevisiae rad50 mutant strain, active compounds read high
Procedure, shortened: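 In this screen, rad50EPP+ yeast were exposed to compounds. Growth inhibition was scored against vehicle-treated controls.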

[3] = NCI Yeast Anticancer Drug Screen. Data for the rad50 strain (AID 155);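 also: 0% = growth of vehicle-only cultures of the same strain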; settings: S. cerevisiae rad50 strain growth inhibition, active compounds read high
Procedure, shortened: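 Genetically altered yeast (DNA repair pathway); compound treatment; growth inhibition vs vehicle ctrl.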

[4] = NCI Yeast Anticancer Drug Screen. Data for the mec2-1 strain (AID 157); settings: S. cerevisiae mec2-1 strain, active compounds read high
Procedure, shortened: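 Vehicle-treated cultures served as reference for growth inhibition of compound-exposed mec2-1 yeast.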

[5] = NCI Yeast Anticancer Drug Screen. Data for the rad14 strain (AID 159);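 also: 0% = growth of vehicle-treated control cultures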; settings: S. cerevisiae rad14 strain growth inhibition, active compounds read high
Procedure, shortened: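 Test compounds were applied to a repair-deficient yeast strain. Its growth was then compared with that of cultures given vehicle alone, and inhibition was expressed relative to those controls.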

[6] = NCI Yeast Anticancer Drug Screen. Data for the sgs1 mgt1 strain (AID 161);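 also: 0% = growth of cultures given vehicle only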; settings: S. cerevisiae sgs1 mgt1 strain, active compounds read high
Procedure, shortened: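 Read-out: growth inhibition vs vehicle controls. Cells: mutant yeast strain deficient in DNA damage repair.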

[7] = NCI Yeast Anticancer Drug Screen. Data for the CLN2oe strain (AID 163);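 also: 0% = growth of vehicle-only control cultures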; settings: S. cerevisiae CLN2oe strain, active compounds read high
Procedure, shortened: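 Inhibition relative to vehicle-treated yeast is reported. Cells: strain with genetic alteration in cell-cycle control, grown with compound.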

[8] = NCI Yeast Anticancer Drug Screen. Data for the cln2 rad14 strain (AID 165);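 also: 0% = growth equal to vehicle treated cultures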; settings: S. cerevisiae cln2 rad14 strain, active compounds read high
Procedure, shortened: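 Each compound was tested on cln2 rad14 yeast. Inhibition of growth was calculated against vehicle-exposed controls.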

[9] = NCI Yeast Anticancer Drug Screen. Data for the bub3 strain (AID 167); settings: S. cerevisiae bub3 mutant strain, active compounds read high
Procedure, shortened: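 Yeast carrying a defined mutation is treated with each compound, and growth is compared with that of vehicle-exposed cells to give inhibition.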

[10] = NCI Yeast Anticancer Drug Screen. Data for the wt2 strain (AID 169);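 also: 0% = growth of vehicle-treated yeast cultures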; settings: S. cerevisiae wt2 strain growth inhibition, active compounds read high
Procedure, shortened: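 Inhibition of yeast growth was determined after compound treatment, normalised to controls receiving only vehicle.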

[11] = NCI Yeast Anticancer Drug Screen. Data for the mlh1 strain (AID 171);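 also: 0% = growth of vehicle-treated control cultures of the same strain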; settings: S. cerevisiae mlh1 strain growth inhibition, active compounds read high
Procedure, shortened: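 Vehicle-normalised growth inhibition of a repair- or checkpoint-altered yeast strain following compound treatment.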

[12] = NCI Yeast Anticancer Drug Screen. Data for the sgs1 strain (AID 173);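 also: 0% = growth of vehicle-only control cultures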; settings: S. cerevisiae sgs1 mutant, active compounds read high
Procedure, shortened: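 Screen format: yeast with repair or checkpoint alterations, compound exposure, growth read relative to vehicle.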

[13] = NCI Yeast Anticancer Drug Screen. Data for the mlh1 rad18 strain (AID 175); settings: S. cerevisiae mlh1 rad18 strain growth inhibition, active compounds read high
Procedure, shortened: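 Vehicle-treated cultures served as the reference for growth inhibition in a yeast strain carrying DNA damage repair alterations exposed to each compound.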

[14] = NCI Yeast Anticancer Drug Screen. Data for the rad18 strain (AID 177); settings: S. cerevisiae rad18 mutant growth inhibition, active compounds read high
Procedure, shortened: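 Test articles were incubated with altered yeast defective in DNA damage repair. Results are given as inhibition of growth versus vehicle.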

[15] = NCI Yeast Anticancer Drug Screen. Data for the rad52 strain (AID 147);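 also: 0% = growth of vehicle-treated control cultures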; settings: S. cerevisiae rad52 mutant growth inhibition, active compounds read high
Procedure, shortened: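 Vehicle-treated cultures served as the reference for growth inhibition of compound-exposed yeast bearing a DNA repair mutation.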

[16] = at 5.0 µM (retest, dose inferred, filed as 0.5)
[17] = at 50.0 µM (retest, dose inferred, filed as 5.0)

Measured: growth inhibition

OC1(c2ccccc2)CC2CCC(C1)N2CCCC(O)(c1ccccc1)c1ccccc1 (stereo unspecified)
active: [5]; at 100.0 µM 96% | [6]; at 50.0 µM 71.8% | [9]; at 100.0 µM 80% | [10]; at 100.0 µM 80% | [11]; at 100.0 µM 80% | [12]; at 100.0 µM 89%
inactive: [1]; at 1.2 µM 1% | [1]; at 3.7 µM 1% | [1]; at 11.0 µM 2% | [1]; at 33.0 µM 6% | [1]; at 100.0 µM 24% | [2]; at 1.2 µM -5% | [2]; at 3.7 µM -3% | [2]; at 11.0 µM 0% | [2]; at 33.0 µM 2% | [2]; at 100.0 µM 5% | [3]; at 1.2 µM -6% | [3]; at 3.7 µM -15% | [3]; [16] -8% | [3]; at 11.0 µM -13% | [3]; at 33.0 µM 21% | [3]; [17] 6% | [3]; at 50.0 µM 33.2% | [3]; at 100.0 µM 62% | [4]; at 1.2 µM 0% | [4]; at 3.7 µM 1% | [4]; [16] -10% | [4]; at 11.0 µM 4% | [4]; at 33.0 µM 18% | [4]; [17] 10% | [4]; at 50.0 µM -2.2% | [4]; at 100.0 µM 37% | [5]; at 1.2 µM 4% | [5]; at 3.7 µM 5% | [5]; at 11.0 µM 15% | [5]; at 33.0 µM 53% | [6]; [16] -2% | [6]; [17] 44% | [7]; at 1.2 µM -4% | [7]; at 3.7 µM -5% | [7]; at 11.0 µM -2% | [7]; at 33.0 µM 12% | [7]; at 100.0 µM 49% | [8]; [16] 1% | [8]; [17] 52% | [8]; at 50.0 µM 2.55% | [9]; at 1.2 µM 0% | [9]; at 3.7 µM 0% | [9]; [16] 8% | [9]; at 11.0 µM 5% | [9]; at 33.0 µM 30% | [9]; [17] 67% | [9]; at 50.0 µM 53.7% | [10]; at 1.2 µM -1% | [10]; at 3.7 µM -1% | [10]; at 11.0 µM 1% | [10]; at 33.0 µM 17% | [11]; at 1.2 µM 1% | [11]; at 3.7 µM 1% | [11]; at 11.0 µM 3% | [11]; at 33.0 µM 23% | [12]; at 1.2 µM 1% | [12]; at 3.7 µM 3% | [12]; at 11.0 µM 3% | [12]; at 33.0 µM 38% | [13]; [16] -7% | [13]; [17] 26% | [13]; at 50.0 µM 53.5% | [14]; at 1.2 µM 0% | [14]; at 3.7 µM -1% | [14]; at 11.0 µM 4% | [14]; at 33.0 µM 28% | [14]; at 100.0 µM 57%

CC1(C)N=C(N)N=C(N)N1c1cccc(N)c1.[Sn]
active: [6]; [17] 90% | [13]; [17] 78%
inactive: [15]; at 1.2 µM 18% | [15]; at 3.7 µM 21% | [15]; at 11.0 µM 19% | [15]; at 33.0 µM 24% | [15]; at 100.0 µM 43% | [1]; at 1.2 µM 21% | [1]; at 3.7 µM 17% | [1]; at 11.0 µM 17% | [1]; at 33.0 µM 29% | [1]; at 100.0 µM 47% | [2]; at 1.2 µM -2% | [2]; at 3.7 µM -3% | [2]; at 11.0 µM -1% | [2]; at 33.0 µM -5% | [2]; at 100.0 µM -7% | [3]; at 1.2 µM 5% | [3]; at 3.7 µM 6% | [3]; [16] 24% | [3]; at 11.0 µM 6% | [3]; at 33.0 µM 24% | [3]; [17] 36% | [3]; at 50.0 µM 9.35% | [3]; at 100.0 µM 36% | [4]; at 1.2 µM 2% | [4]; at 3.7 µM 6% | [4]; [16] 7% | [4]; at 11.0 µM 2% | [4]; at 33.0 µM 15% | [4]; [17] 28% | [4]; at 50.0 µM -20.9% | [4]; at 100.0 µM 33% | [5]; at 1.2 µM 5% | [5]; at 3.7 µM 9% | [5]; at 11.0 µM 7% | [5]; at 33.0 µM 18% | [5]; at 100.0 µM 34% | [6]; [16] 45% | [6]; at 50.0 µM 1.7% | [8]; [16] 5% | [8]; [17] 28% | [8]; at 50.0 µM -12.1% | [9]; at 1.2 µM -8% | [9]; at 3.7 µM -13% | [9]; [16] 9% | [9]; at 11.0 µM -18% | [9]; at 33.0 µM 4% | [9]; [17] 29% | [9]; at 50.0 µM 5.75% | [9]; at 100.0 µM 17% | [10]; at 1.2 µM -3% | [10]; at 3.7 µM -4% | [10]; at 11.0 µM -1% | [10]; at 33.0 µM 0% | [10]; at 100.0 µM 1% | [11]; at 1.2 µM 11% | [11]; at 3.7 µM 22% | [11]; at 11.0 µM 16% | [11]; at 33.0 µM 29% | [11]; at 100.0 µM 44% | [12]; at 1.2 µM 14% | [12]; at 3.7 µM 20% | [12]; at 11.0 µM 19% | [12]; at 33.0 µM 26% | [12]; at 100.0 µM 52% | [13]; [16] 43% | [13]; at 50.0 µM -49.6% | [14]; at 1.2 µM -3% | [14]; at 3.7 µM 2% | [14]; at 11.0 µM 4% | [14]; at 33.0 µM 17% | [14]; at 100.0 µM 35%
